Compound activity deposited in PubChem BioAssay by National Center for Advancing Translational Sciences (NCATS).
Hits are enriched below; roughly 3.1% of the tested compounds scored in any of these assays.
Tau fluor cs: counter-screen for tau fibril formation inhibitors; tau K18 P301L Alexa594 fluorescence, heparin fibrillization; Potency, µM (top dose mostly 57.7 µM), for inactives: at the top dose activity change, negative = decrease; hit rate 0.93% among 280,000; further: nearly all actives have a fitted effect of over 55% in size
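Human K18 P301L tau (15 uM unlabeled plus 0.24 uM Alexa 594-labeled, final) in 100 mM sodium acetate pH 7 was mixed with compound and 20 uM heparin and incubated 6 hr at 37 C.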
Tau ThT inhib: tau fibrillization inhibition (ThT binding); recombinant tau K18 P301L (four-repeat tau fragment), heparin-induced fibrillization, ThT fluorescence; Potency, µM (doses to about 57.4 µM), for inactives: top-dose activity, negative = inhibition, actives largely listed as inhibitors; hit rate 2.1% among 270,000; AID 1460; further: nearly all actives have a fitted effect of over 55% in size
Target sequence (P10636 561-689 P618L limits assumed): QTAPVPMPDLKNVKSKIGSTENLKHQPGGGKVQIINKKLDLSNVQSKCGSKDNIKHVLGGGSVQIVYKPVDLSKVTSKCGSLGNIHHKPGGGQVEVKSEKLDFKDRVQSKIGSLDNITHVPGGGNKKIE
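In this qHTS, human K18 P301L tau is incubated with compound and heparin for 6 hr at 37 C, and Thioflavin T fluorescence then reports fibril load.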
TexasRed fluor: alters Texas Red total fluorescence, flagging assay interference | hit rate 0.29% among 280,000 | AID 1479 | TRb/SRC2 Texas Red total fluorescence interference | Potency, µM (doses to about 106 µM), inactives show top-dose fluorescence change, negative = quenching; active means well fitted curve in either direction with a large enough effect; inconclusive means small, poorly fitted or top-dose-only effect
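Flags fluorescent or light-absorbing compounds by total fluorescence, S + 2P, at 555 nm excitation and 632 nm emission. Mixture: 20 nM Texas Red SRC2 peptide, 0.6 uM human TRb LBD, 1 uM T3, 5% DMSO; compound exposure 5 h at ambient temperature.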
Tau fibril FP: inhibitors of human tau fibril formation; P10636; K18 P301L tau heparin fibrillization, Alexa594 FP, 6 h; Potency, µM (doses to about 57.7 µM), for inactives: at the top dose activity, negative = inhibition, hits mostly inhibitors; hit rate 0.39% among 280,000; AID 1468; further: nearly all actives have a fitted effect of over 55% in size
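Recombinant K18 P301L […], labeled with Alexa 594 at 0.24 uM over 15 uM unlabeled; heparin inducer 20 uM final; 37 C, 6 hr; FP endpoint.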
GoLoco inh red: RGS12 GoLoco-Gai1 interaction inhibition; Potency, µM (highest dose often 61.6 µM), without a hit: at the highest dose activity, negative = inhibition, actives largely listed as inhibitors; P63096; hit rate 0.44% among 230,000; Gai1:RGS12 GoLoco peptide FP, rhodamine, 10 min; active means well fitted inhibition curve with a large enough effect, not every such curve was filed as active; inactive means no such curve, though single readings can be large or run the other way; further: nearly all actives have a fitted effect of over 30% in size
Target sequence (P63096 whole entry, looked up): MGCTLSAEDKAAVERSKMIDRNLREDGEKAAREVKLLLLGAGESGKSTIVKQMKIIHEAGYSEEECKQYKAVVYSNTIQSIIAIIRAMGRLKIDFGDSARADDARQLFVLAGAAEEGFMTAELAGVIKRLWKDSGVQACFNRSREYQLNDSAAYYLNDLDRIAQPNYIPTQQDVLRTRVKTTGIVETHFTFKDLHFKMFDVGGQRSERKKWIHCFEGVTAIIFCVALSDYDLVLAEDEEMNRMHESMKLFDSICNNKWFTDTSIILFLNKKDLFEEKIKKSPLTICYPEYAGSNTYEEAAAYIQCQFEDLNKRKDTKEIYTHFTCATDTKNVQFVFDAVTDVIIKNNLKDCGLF
TRb SRC2 PPI: disrupts binding of human TR beta to SRC2. hit rate 0.065% among 280,000. TRbeta-SRC2 peptide binding, fluorescence polarization; receptor liganded with 1 µM T3. Potency, µM (doses to about 106 µM), without a hit: at the top dose activity change, negative = inhibition, hits mostly inhibitors;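 further: plate controls were bound peptide for no effect and peptide without receptor for full effect; nearly all actives have a fitted effect of over 50% in size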
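A fluorescence polarization screen tested compounds at multiple concentrations against complex formation between 0.6 uM TRb ligand-binding domain and 20 nM Texas Red SRC2 peptide, with 1 uM T3 present; readout after 5 hr.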
Numbers without * were called inactive; [ ] = dose if it differs, or a comment. Unless noted, the call rests on the fitted dose curve; in most records, active means well fitted curve in the direction sought with a large enough effect; inconclusive means small, poorly fitted or top-dose-only effect, or another doubt; inactive means no such curve, though single readings can be large; an effect the other way counts as inactive or inconclusive. Unless noted, on the % scale 0 is the no-effect control and ±100 the full control effect; potency means the concentration at half of the fitted maximal effect.

For CCOC(=O)c1cnc2ccc(C)cc2c1Nc1ccc(N(CC)CC)cc1 the results were Tau fluor cs inconclusive, Tau ThT inhib 12.6µM*, TexasRed fluor -2.8%, Tau fibril FP inconclusive and TRb SRC2 PPI 0.6%.
Screening O=C(OC1CCc2ccccc2C1=O)c1ccccc1O (centres undefined) returned Tau fluor cs inconclusive, Tau ThT inhib 25.1µM*, TexasRed fluor -0.2%, Tau fibril FP inconclusive, GoLoco inh red 4.7% and TRb SRC2 PPI 2.9%.
For Cc1cccnc1Nc1nc(-c2ccc(O)cc2)cs1 the results were Tau fluor cs 17.8µM*[quencher], Tau ThT inhib 12.6µM*, TexasRed fluor -3.8%, Tau fibril FP 12.2%, GoLoco inh red 4.8% and TRb SRC2 PPI -9.9%.
Screening Cc1ccccc1OCC(=O)Nc1ccc(C(=O)OCc2cc(=O)n3ccsc3n2)cc1 returned Tau fluor cs -4.0%, Tau ThT inhib 7.3%, TexasRed fluor -5.2%, Tau fibril FP -12.1% and TRb SRC2 PPI 3.8%.
`O=C(CNC(=O)c1ccc(Oc2ccccc2)cc1)OCc1ccc(Br)cc1` gave Tau fluor cs -11.8%, Tau ThT inhib -6.8%, TexasRed fluor -2.3%, Tau fibril FP -4.1%, GoLoco inh red 6.6% and TRb SRC2 PPI -3.9%.
COc1ccccc1C(=O)Nc1ccc(OCc2cc(=O)n3ccsc3n2)cc1 was read as Tau fluor cs -9.9%, Tau ThT inhib inconclusive, TexasRed fluor -0.4%, Tau fibril FP -3.6% and TRb SRC2 PPI 1.3%.
Screening COc1cc(-c2oc3cc(O)ccc3c(=O)c2O)ccc1O returned Tau fluor cs inconclusive, Tau ThT inhib inconclusive, TexasRed fluor 1.7%, Tau fibril FP 9.3%, GoLoco inh red 2.6% and TRb SRC2 PPI 9.2%.
`COc1ccc(CNc2ccc3cn[nH]c3c2)c(OC)c1OC` gave Tau fluor cs inconclusive, Tau ThT inhib 28.2µM*, TexasRed fluor -4.4%, Tau fibril FP inconclusive, GoLoco inh red -14.5% and TRb SRC2 PPI -18.3%.
For C[N+]1(CC(=O)OCCCc2ccccc2)CCOCC1 the results were Tau fluor cs -2.8%, Tau ThT inhib -7.7%, TexasRed fluor -7.0%, Tau fibril FP -3.8%, GoLoco inh red 12.6µM* and TRb SRC2 PPI -10.3%.
For COc1ccc(C(=O)Nc2cccc(C)c2)cc1 the results were Tau fluor cs 2.4%, Tau ThT inhib -15.3%, TexasRed fluor 0.2%, Tau fibril FP 0.1%, GoLoco inh red 0.0% and TRb SRC2 PPI -14.0%.
For COc1cccc(N(C(=O)c2ccco2)c2nc(-c3sc(NC(=O)c4ccco4)nc3C)cs2)c1 the results were Tau fluor cs inconclusive, Tau ThT inhib inconclusive, TexasRed fluor 9.8%, Tau fibril FP 7.6%, GoLoco inh red 21.5% and TRb SRC2 PPI 4.4%.
For COCCCNC(=O)c1c[nH]c2ccc(S(=O)(=O)N3CCc4ccccc43)cc2c1=O the results were Tau fluor cs inconclusive, Tau ThT inhib 9.8%, TexasRed fluor -1.3%, Tau fibril FP 28.2µM*, GoLoco inh red 8.5% and TRb SRC2 PPI 3.3%.
CCc1ccc[n+](-c2[nH]c(=O)sc2/C=N/NC([S-])=Nc2ccccc2)c1 was read as Tau fluor cs -24.8%, Tau ThT inhib 25.1µM*, TexasRed fluor -9.4%, Tau fibril FP inconclusive and TRb SRC2 PPI 3.6%.
For CCOC(=O)COn1c(=O)c(=O)n(O)c2ccccc21 the results were Tau fluor cs -3.4%, Tau ThT inhib -12.8%, TexasRed fluor 2.2%, Tau fibril FP 0.4% and TRb SRC2 PPI -11.5%.
For CCNC(=S)NNC(=O)c1cc(C)on1 the results were Tau fluor cs -0.4%, Tau ThT inhib -8.9%, TexasRed fluor -2.2%, Tau fibril FP -2.2%, GoLoco inh red 9.5% and TRb SRC2 PPI -13.1%.
For COc1ccc(/C=C/C(=O)Nc2ccc3nc(N4CCC(C)CC4)cc(C)c3c2)cc1OC the results were Tau fluor cs 3.55µM*[quencher], Tau ThT inhib 3.55µM*, TexasRed fluor -6.3%, Tau fibril FP 13.3% and TRb SRC2 PPI 1.3%.
